Compounds with a hit are over-represented: about 8.1% of the library has one in this group of screens.
RORgamma inh = inhibitors of mouse ROR gamma transcriptional activity; hit rate 5.4% among 310,000; P51450; AID 2551; Drosophila S2 Gal4-RORgamma UAS-luciferase reporter, 20 h; Potency, µM (series often up to 53.6 µM), inactives show at the highest dose activity change, negative = inhibition, usual class: inhibitors; also: % is scaled to controls: 0 for no effect and ±100 for the full control effect; nearly all actives have a fitted effect of over 60% in size
Target sequence (P51450 whole entry, looked up, the tested form may be a part): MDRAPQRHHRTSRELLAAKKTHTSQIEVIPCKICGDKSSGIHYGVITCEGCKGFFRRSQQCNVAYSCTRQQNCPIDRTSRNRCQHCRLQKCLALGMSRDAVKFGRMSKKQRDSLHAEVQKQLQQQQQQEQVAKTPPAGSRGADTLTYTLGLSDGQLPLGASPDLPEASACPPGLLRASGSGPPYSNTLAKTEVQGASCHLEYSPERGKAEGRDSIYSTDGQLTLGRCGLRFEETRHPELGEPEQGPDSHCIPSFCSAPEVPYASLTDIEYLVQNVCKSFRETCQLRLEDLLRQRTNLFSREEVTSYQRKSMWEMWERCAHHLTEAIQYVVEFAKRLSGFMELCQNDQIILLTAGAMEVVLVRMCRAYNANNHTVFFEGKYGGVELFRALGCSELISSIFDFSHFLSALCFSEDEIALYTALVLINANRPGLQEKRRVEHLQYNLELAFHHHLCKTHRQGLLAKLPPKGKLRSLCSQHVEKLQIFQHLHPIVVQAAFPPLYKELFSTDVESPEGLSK
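A Gal4/UAS one-hybrid system in insect cells: metallothionein-promoter Gal4–ROR gamma fusion plus Photinus luciferase reporter. Copper sulfate 700 uM final, 20 hr ambient incubation, luminescent detection after 10 min with reagent.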
Epigenetic reg = regulators of epigenetic silencing causing reporter derepression in mouse cells. hit rate 0.2% among 280,000. murine LDR cells, GFP reporter derepression, 30 h. Potency, µM (titrated, usually from 53.9 µM), without a hit: top-dose GFP activation, usual class: activators. AID 1865; also: % of control where 0% means no effect; nearly all actives have a fitted effect of over 60% in size
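GFP-positive cell count by laser-scanning cytometry (objects 20–120 um) after 30 h, 37 C compound exposure of murine LDR cells; reporter is CMV-GFP integrated at a silenced locus, inducible by HDAC or DNMT inhibitors.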
ClpP mod = qHTS Assay for Activators of ClpP. ATP-dependent Clp protease proteolytic subunit (Bacillus subtilis (strain 168)), P80244. purified B. subtilis ClpP, FRET peptide cleavage, 20 min. Potency, µM (titrated, usually from 57.5 µM), for the others: top-dose activity change, negative = active. hit rate 1.9% among 340,000. AID 651965, 2013; active = well fitted falling curve with a large enough effect; inconclusive = small, poorly fitted or top-dose-only effect; inactive = no such curve, though single readings can be large or run the other way; also: the source files actives as falling curves though it sought activators and does not explain the sign; nearly all actives have a fitted effect of over 65% in size
Target sequence (P80244 whole entry, looked up): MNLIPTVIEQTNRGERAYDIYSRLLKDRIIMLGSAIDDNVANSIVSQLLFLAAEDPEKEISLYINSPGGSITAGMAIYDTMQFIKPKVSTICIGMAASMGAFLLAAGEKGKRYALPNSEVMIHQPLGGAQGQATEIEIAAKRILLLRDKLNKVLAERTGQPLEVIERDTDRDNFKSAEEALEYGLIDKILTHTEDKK
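FRET quenching reversal measured ClpP activation: 10 microg/mL B. subtilis ClpP at pH 8 with the FRET-FV decapeptide, read at 430 nm after 320 nm excitation. The 20-min minus 0-min signal was scaled between DMSO/no-enzyme wells and ADEP (5.8 microM final).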
VP16 counter = counter-screen for ROR gamma inhibitors: Gal4-VP16 reporter; Drosophila S2 Gal4-VP16 UAS-luciferase, luminescence, 20 h; Potency, µM (top dose mostly 53.6 µM), for the others: at the top dose activity, negative = inhibition, most hits filed as inhibitors; hit rate 3.5% among 310,000;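 also: Gal4-VP16 expression switched on by copper sulfate through the metallothionein promoter; % is scaled to controls: 0 for no effect and ±100 for the full control effect; nearly all actives have a fitted effect of over 50% in size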
Sfp inh = blocks B. subtilis Sfp PPTase activity; hit rate 3.5% among 310,000; Biochemical Sfp PPTase activity, qHTS; Potency, µM, for the others: largest response in the series, negative = inhibition, usual class: inhibitors; AID 1490;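 also: the enzyme is Sfp with the accession as filed and its product quenches rhodamine fluorescence; 0% = enzyme reaction without inhibitor and -100% = no enzyme wells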
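Buffer: 50 mM Hepes-Na pH 7.6, 10 mM MgCl2, 0.01% Nonidet P-40, 0.01% BSA. Enzyme 15 nM, pre-exposed to compound 15 min; substrates then added and fluorescence change tracked over 30 min.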
PINK1 expr mod = changes PINK1 expression; PINK1 immunofluorescence, high-content cytometry, 24 h; Potency, µM (highest dose often 76.6 µM), for the others: top-dose activation (PINK1 increase), most hits filed as activators; hit rate 0.2% among 410,000; AID 624263; active = well fitted activation curve with a large enough effect; inconclusive = small, poorly fitted or top-dose-only effect; cell line not stated here; also: % of control where 0% means no effect; nearly all actives have a fitted effect of over 65% in size
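Decision-based qHTS: stable cells, 24 h exposure to five compound concentrations, CCCP as control. Fixed cells stained for PINK1 plus nuclear, mitochondrial and cell markers, cytometer read.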
* hit, by the source's call; [ ] = remark or other dose. Unless noted, calls follow the shape of the dose curve; as a rule, active = well fitted curve in the direction sought with a large enough effect; inconclusive = small, poorly fitted or top-dose-only effect, or another doubt; inactive = no such curve, though single readings can be large; an effect the other way counts as inactive or inconclusive. Potency is read from the fitted curve at half-maximal effect.

What do the screens show for `COc1ccc2c(c1)CC(C(=O)NCCN1CCN(c3cccc(C)c3C)CC1)CO2` (centres undefined)?
Epigenetic reg: 1.7%; ClpP mod: -0.6%; PINK1 expr mod: 0.3%

How did CCc1ccc(-c2csc3[n+]2CCN3C(C)=O)cc1 do in these assays?
RORgamma inh: -44.3%; Epigenetic reg: -1.1%; ClpP mod: -0.3%; VP16 counter: -0.2%; Sfp inh: 39.8µM*; PINK1 expr mod: -3.8%[38.3 µM]

What do the screens show for `Cc1ccccc1CS(=O)(=O)c1nnc([C@H](CC(C)C)NC(=O)OC(C)(C)C)o1`?
RORgamma inh: 7.08µM*; Epigenetic reg: 2.1%; ClpP mod: -1.1%; VP16 counter: 4.47µM*; Sfp inh: 22.4µM*; PINK1 expr mod: 7.8%[38.3 µM]

How did Cc1cc(C)nc(NC(=O)c2ccc(C)c([N+](=O)[O-])c2)n1 do in these assays?
RORgamma inh: -16.6%; Epigenetic reg: -2.1%; ClpP mod: inconclusive; VP16 counter: 1.6%; Sfp inh: 7.6%; PINK1 expr mod: -0.8%

What do the screens show for `NC(=O)C(c1ccc(Cl)cc1)c1ccc(Sc2ccc(Cl)cc2)nn1` (centres undefined)?
RORgamma inh: inconclusive; Epigenetic reg: 0.9%; ClpP mod: -2.4%; VP16 counter: 14.1µM*; Sfp inh: -10.1%; PINK1 expr mod: 0.8%

Results for Brc1ccc(C=C2C=c3ccccc3=C2)cc1 ?
ClpP mod: 0.2%; PINK1 expr mod: 0.8%

Results for Cc1ccc(/C=C/C(=O)NC(=S)N2CCN(c3ccc(F)cc3)CC2)cc1 ?
RORgamma inh: inconclusive; Epigenetic reg: -0.3%; VP16 counter: -7.9%; Sfp inh: inconclusive; PINK1 expr mod: 1.3%

How did CC(=O)CCSc1ncnc2sc(-c3ccccc3)cc12 do in these assays?
RORgamma inh: -4.3%; ClpP mod: 0.2%; VP16 counter: 6.3%; Sfp inh: 9.5%; PINK1 expr mod: -1.8%

Results for CCCCNc1nc2c(S(=O)(=O)c3ccc(C)cc3)nnn2c2ccsc12 ?
Epigenetic reg: -1.5%; ClpP mod: inconclusive; PINK1 expr mod: 2.1%

How did Fc1ccc2nc3n(c2c1F)CCCCCC3 do in these assays?
RORgamma inh: 11.2µM*; Epigenetic reg: -0.7%; ClpP mod: -9.8%; VP16 counter: -21.2%; Sfp inh: 13.2%

How did COc1ccc(C(=O)N/N=C/c2ccc(SC)cc2)cc1 do in these assays?
RORgamma inh: inconclusive; Epigenetic reg: 9.3%; ClpP mod: -12.3%; VP16 counter: 0.0%; Sfp inh: -0.8%; PINK1 expr mod: 11.1%

Results for O=C1/C(=C/c2ccncc2)SC(=S)N1C1CCS(=O)(=O)C1 (centres undefined) ?
RORgamma inh: 11.2µM*; Epigenetic reg: 4.7%; ClpP mod: -0.7%; VP16 counter: inconclusive; Sfp inh: 50.1µM*; PINK1 expr mod: 8.4%

What do the screens show for `CC(=O)c1ccc(NC(=S)N2CCC(Cc3ccccc3)CC2)cc1`?
RORgamma inh: 20.1%; Epigenetic reg: 0.6%; ClpP mod: -3.8%; VP16 counter: -3.5%; Sfp inh: inconclusive; PINK1 expr mod: -1.5%

How did Cc1ccc(-c2nc3ccccc3o2)cc1NC(=S)NC(=O)c1cc2ccccc2o1 do in these assays?
RORgamma inh: inconclusive; Epigenetic reg: -1.0%; ClpP mod: 15.8µM*; VP16 counter: inconclusive; Sfp inh: inconclusive; PINK1 expr mod: 0.3%

How did O=C(O)c1ccccc1-c1c2cc(Br)c(=O)c(Br)c-2oc2c(Br)c(O)c(Br)cc12 do in these assays?
RORgamma inh: 11.5%; VP16 counter: inconclusive; Sfp inh: 79.4µM*

What do the screens show for `NNc1nc(N)c2c(n1)-c1ccccc1CC21CCCC1`?
RORgamma inh: 17.8µM*; Epigenetic reg: 0.0%; VP16 counter: inconclusive; Sfp inh: -15.5%; PINK1 expr mod: 2.0%

Results for Fc1ccccc1C1c2cccn2CCN1C(=S)Nc1cccc(Br)c1 (centres undefined) ?
RORgamma inh: 12.6µM*; Epigenetic reg: 0.5%; VP16 counter: inconclusive; Sfp inh: -15.3%; PINK1 expr mod: -0.9%

How did CCOC(=O)c1[nH]cnc1C(=O)Nc1cccc(OC)c1 do in these assays?
RORgamma inh: -16.6%; Epigenetic reg: -1.0%; ClpP mod: -0.8%; VP16 counter: 1.3%; Sfp inh: 5.3%; PINK1 expr mod: 1.4%

How did N#CC(c1nc2ccccc2nc1N1CCCC1)S(=O)(=O)c1cccs1 (centres undefined) do in these assays?
RORgamma inh: -11.0%; Epigenetic reg: -1.7%; ClpP mod: -22.9%; VP16 counter: -8.0%; Sfp inh: 50.1µM*; PINK1 expr mod: -1.5%

What do the screens show for `O=C(Nc1ccc(Cl)cc1)/C(=C/c1ccc([N+](=O)[O-])cc1)c1nc2ccccc2s1`?
RORgamma inh: 5.01µM*; Epigenetic reg: 2.1%; VP16 counter: 5.01µM*; Sfp inh: 5.7%

How did COc1ccc(-n2cnnc2SCC(=O)c2ccc(S(=O)(=O)N3CCOCC3)cc2)cc1 do in these assays?
RORgamma inh: inconclusive; Epigenetic reg: -1.8%; ClpP mod: -5.5%; VP16 counter: 20µM*; Sfp inh: 56.2µM*; PINK1 expr mod: -1.7%

How did CCOc1cc2sc(N3CCC(C(=O)Nc4ccc(C(C)C)cc4)CC3)nc2cc1Br do in these assays?
Epigenetic reg: 1.4%; ClpP mod: -1.3%; PINK1 expr mod: -0.1%

What do the screens show for `Cc1ccc2sc(NNC(=O)c3cc(=O)c4ccccc4o3)nc2c1C`?
RORgamma inh: -9.9%; Epigenetic reg: 1.1%; ClpP mod: 2.2%; VP16 counter: -11.9%; Sfp inh: 8.91µM*; PINK1 expr mod: 3.5%

What do the screens show for `CCOC(=O)CC(=O)Nc1ccc(Br)cc1C(=O)O`?
RORgamma inh: 1.58µM*; Epigenetic reg: 1.6%; ClpP mod: -21.2%; VP16 counter: -19.0%; Sfp inh: 2.1%; PINK1 expr mod: -1.0%

How did CCc1ccc(OCC(=O)Nc2ccncc2)c(Br)c1 do in these assays?
RORgamma inh: 43.8%; VP16 counter: inconclusive; Sfp inh: 0.1%; PINK1 expr mod: 6.5%

Results for COc1ccc(C(=O)Nc2ccc3ccccc3n2)c(OC)c1OC ?
RORgamma inh: 8.91µM*; ClpP mod: 3.9%; VP16 counter: 10µM*; Sfp inh: 13.1%; PINK1 expr mod: 1.5%

How did N#C/C(=C\c1ccc(N2CCOCC2)o1)c1ccccc1 do in these assays?
RORgamma inh: inconclusive; Epigenetic reg: 11.2µM*; ClpP mod: 0.4%; VP16 counter: 20µM*; Sfp inh: 25.1µM*

How did CCOC(=O)c1ccc(S(=O)(=O)Nc2cc(C(C)(C)C)no2)cc1 do in these assays?
RORgamma inh: -11.2%; Epigenetic reg: -1.1%; ClpP mod: 1.4%; VP16 counter: -2.3%; Sfp inh: 79.4µM*; PINK1 expr mod: 0.7%

How did Cc1sc(N/N=C/C=C/c2ccccc2)nc1-c1ccccc1 do in these assays?
RORgamma inh: 3.55µM*; Epigenetic reg: 0.0%; ClpP mod: -13.4%; VP16 counter: inconclusive; Sfp inh: -9.1%; PINK1 expr mod: 1.3%

Compound activity (PubChem BioAssay)
